We go through 13 compounds from PubChem BioAssay AID1224854 (National Center for Advancing Translational Sciences (NCATS), 2016).

Inconclusive results are not listed. Entries that show only a call come without a potency. The source made the active and inactive calls. Calls come from the whole dose curve; as a rule, active = well fitted activation curve with a large enough effect; inconclusive = small, poorly fitted or top-dose-only effect; inactive = flat fitted curve, though single readings scatter.

The assay in a line: Cell viability assay for measurement of the protective activity of small molecules against cell death caused by Zika virus infection in human astrocytoma cells. The following applies: SNB-19 Zika virus cytoprotection, ATP luminescence, 72 h; series mostly up to 46.1 µM. An excerpt: National Center for Advancing Translational Sciences [NCATS] Johns Hopkins University School of Medicine Florida State University Assay Overview: Zika virus infection causes cell death in certain cell types including human neural progenitor cells (hNPCs), astrocytes, and astrocytoma cell line (SNB-19). This cell viability assay measures the ATP content (level) in human astrocytoma cells (SNB-19) using a luminescence readout that is proportional to viable cell numbers. Decrease in the luminescence signal after Zika virus infection indicates the cell death caused by Zika virus. Small molecule inhibitors […] the decreased luminescence signal after Zika virus infection, indicating the protective effect of that small molecule on the cell death caused by Zika virus infection. This observed protective effect of small molecules against Zika virus induced cell death may result from inhibition of virus replication or cellular response to the virus infection.
Assay Protocol Summary: The medium for SNB-19 cells is composed of RPMI 1640 (ATCC, Cat.# 30-2001), 10% fetal bovine serum (FBS) (GE healthcare Life Sciences, Cat.# SH30071.03), and 1% Pen/Strep (Gibco, Cat.# 15140-122). The ATP content assay kit (PerkinElmer, Cat.# 6016731) was used to determine cell viability. The reagent was reconstituted and prepared as described by the manufacturer. Cells were seeded in 384- or 1536-well assay plates and cultured at 37 C with 5% CO2 for 16 to 20 hours. The typical cell seeding density in the 1536-well plate assay is 250 cells/well in 3ul medium for SNB-19 cells in tissue culture treated plates. Compounds were added to cells and incubated for one hour before addition of ZIKV solution to cells (2 FFU/cell). After incubation at 37 C with 5% CO2 for 72 hours, the reagent mixture of the ATP content assay kit was added to each well, followed by incubation at room temperature for 10 minutes. The luminescence intensity of the assay plates was measured using a ViewLux plate reader (PerkinElmer). […] The percentage inhibitions of the decreased cell viability by small molecule inhibitors were then calculated.
Consider `COc1cccc2c1C(=O)c1c(O)c3c(c(O)c1C2=O)C[C@@](O)(C(=O)CO)CC3OC1CC(N2CCOC(OC)C2)C(O)C(C)O1` (stereo partly drawn), for which the Potency was 388 nM (active).

For the compound `CN1CC(=O)N2C(Cc3c([nH]c4ccccc34)[C@H]2c2ccc3c(c2)OCO3)C1=O` (stereo partly drawn), the Potency result was “inactive”.

Regarding `S=C(SSC(=S)N1CCCCC1)N1CCCCC1`, the Potency was 17300 nM (active).

On to `O=C(Nc1ccc(Br)cc1)c1cc(Br)cc(Br)c1O`, for which the Potency result is “inactive”.

Regarding `O=C1CCC[C@@H]2[C@H]3CCCN4CCC[C@@H](CN12)[C@@H]34`, the Potency entry was “inactive”.

With `CC(C)N[C@@H]1CCn2c(=O)[nH]c3cccc(c32)[C@@H]1O`, the Potency result is “inactive”.

With `O=S(=O)(CC1CS1)c1ccc(Oc2ccccc2)cc1` (stereo not drawn), the Potency entry was “inactive”.

With `O=c1c2ccccc2[se]n1-c1ccccc1`, the Potency entry was “inactive”.

`CC(=C(CCOC(=O)C(C)C)SSC(CCOC(=O)C(C)C)=C(C)N(C=O)Cc1cnc(C)nc1N)N(C=O)Cc1cnc(C)nc1N`: the Potency entry was “inactive”.

Regarding `CN1CC[C@@]2(C)c3cc(OC(=O)Nc4ccccc4)ccc3N(C)[C@@H]12`, the Potency entry was “inactive”.

Turning to `COP(=S)(OC)SCN1C(=O)c2ccccc2C1=O`, the Potency entry was “inactive”.

Regarding `CC(C)[C@H]1C(=O)N[C@H](CO)Cc2c[nH]c3cccc(c23)N1C`, the Potency was 2450 nM (active).

`Cc1ccc([N+](=O)[O-])[c]2c1[O][Hg]2`: the Potency entry is “inactive”.
